Bioassay records (PubChem BioAssay)
3T3 cytotox = NIH 3T3 cell cytotoxicity. NIH 3T3 viability, CellTiter-Glo ATP luminescence, 48-72 h. Potency, µM (highest dose often 96.7 µM), for inactives: at the top dose activity change, negative = cytotoxicity, actives largely listed as inhibitors. 4.3% of 94,000 active. AID 1345082; note: potency is the fitted concentration of half-maximal effect; nearly all actives have a fitted effect of over 55% in size
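NIH 3T3 cells at 400 cells/well received 23 nL of compound by pintool and were incubated 48 or 72 h at 37 °C. Viability was read as ATP-coupled CellTiter-Glo luminescence.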
HEK cytotox = HEK 293 cell cytotoxicity; 6.6% of 94,000 active; HEK 293 viability, ATP luminescence (CellTiter-Glo), 48-72 h; Potency, µM (titrated, usually from 115 µM), inactives show top-dose activity change, negative = cytotoxicity, actives largely listed as inhibitors; AID 1345083; note: potency is the fitted concentration of half-maximal effect; nearly all actives have a fitted effect of over 60% in size
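CellTiter-Glo luminescence (cellular ATP) was read after 48 or 72 hr of compound exposure at 37 degree Celsius. Cells were HEK 293 plated at 250 cells/well.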
IP6K1 inhibitor = IP6K1 kinase inhibition; IP6K1 kinase, ADP-Glo luminescence, 2 h; active compounds read low; activity change, % (series mostly up to about 58 µM); Q92551; 0.81% of 140,000 active; AID 1645851; in the data active = activity change below about -25%
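ADP-Glo luminescence measures ADP made by human IP6K1 during a 2 h RT reaction with ATP/IP6 (mix at 1.3 mM/130 uM); top library doses 57.5 and 19.1 uM final.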
SNCA expr inh = reduces expression of the alpha-synuclein gene; HEK-293 SNCA-luciferase knock-in, luminescence, 24 h; AID 1671194; 0.17% of 140,000 active; Potency, µM (doses to about 57.2 µM), inactives show at the top dose activity change, negative = inhibition, usual class: inhibitors;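 note: potency is the fitted concentration of half-maximal effect; plate controls were DMSO cells for no effect and cell-free wells for full effect; nearly all actives have a fitted effect of over 45% in size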
Luciferase inh = inhibitors of firefly (Photinus pyralis) luciferase; P08659; purified P. pyralis luciferase, luminescence, biochemical; Potency, µM (top dose mostly 115 µM), most hits filed as inhibitors; 2.5% of 76,000 active; AID 1347043; note: potency is the fitted concentration of half-maximal effect; nearly all actives have a fitted effect of over 65% in size
Target sequence (P08659 whole entry, looked up): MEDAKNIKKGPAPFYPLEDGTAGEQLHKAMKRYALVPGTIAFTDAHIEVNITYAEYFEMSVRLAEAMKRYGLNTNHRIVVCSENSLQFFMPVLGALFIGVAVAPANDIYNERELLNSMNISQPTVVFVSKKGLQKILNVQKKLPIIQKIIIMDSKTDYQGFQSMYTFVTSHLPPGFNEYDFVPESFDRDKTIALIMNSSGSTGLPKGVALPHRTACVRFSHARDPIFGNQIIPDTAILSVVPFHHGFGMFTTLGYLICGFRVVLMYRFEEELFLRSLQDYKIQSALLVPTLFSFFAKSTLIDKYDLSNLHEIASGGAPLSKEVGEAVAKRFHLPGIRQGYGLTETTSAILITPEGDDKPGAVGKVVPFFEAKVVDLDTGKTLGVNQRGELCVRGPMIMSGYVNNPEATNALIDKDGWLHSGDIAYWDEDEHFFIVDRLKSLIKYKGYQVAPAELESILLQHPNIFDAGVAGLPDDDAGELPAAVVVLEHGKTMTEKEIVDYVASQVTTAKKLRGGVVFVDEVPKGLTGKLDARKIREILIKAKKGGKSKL
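Biochemical qHTS: compound (6-point titration) added to 10uM D-luciferin plus 10uM ATP in Tris acetate pH 7.5 buffer with Mg, Tween-20 and BSA, then purified enzyme at 10nM; light output imaged.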
HEK293 viab = cell viability loss counter-screen; AID 1671193; HEK-293-SNCA-luc viability, GF-AFC fluorescence, 24 h; 0.12% of 150,000 active; Potency, µM (top dose mostly 57.1 µM), for the others: at the top dose activity change, negative = cytotoxicity, actives largely listed as cytotoxic;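 note: potency is the fitted concentration of half-maximal effect; 0% = DMSO-treated cells and -100% = medium-only wells without cells; nearly all actives have a fitted effect of over 30% in size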
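Cytotoxicity counterscreen: after 24 h compound treatment of genome-edited SNCA-luciferase HEK-293 cells, live-cell protease substrate GF-AFC read by fluorescence after 30 min; activity scaled between DMSO (0%) and medium-only (-100%), curves Hill-fitted.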
IP6K1 inh cnf = human IP6K1 inhibition, confirmatory. shares compounds with IP6K1 inhibitor. recombinant IP6K1 kinase, ADP-Glo luminescence, 2 h. Potency, µM (top dose mostly 49 µM), without a hit: at the highest dose activity change, negative = inhibition, usual class: inhibitors. 13% of 1,200 active. AID 1645852; note: potency is the fitted concentration of half-maximal effect; nearly all actives have a fitted effect of over 65% in size
The depositor's hits bear a star; i = inactive; u = inconclusive; x = no result given; [ ] = remark or other dose. Only some compounds are listed: those with a hit (about 7.3% of all), similar ones and a draw of the others. Unless noted, calls come from the whole dose curve; as a rule, active = well fitted curve in the direction sought with a large enough effect; inconclusive = small, poorly fitted or top-dose-only effect, or another doubt; inactive = no such curve, though single readings can be large; an effect the other way counts as inactive or inconclusive. Unless noted, % is set by controls: 0 for no effect and ±100 for the full control effect.

SMILES	3T3 cytotox	HEK cytotox	IP6K1 inhibitor	SNCA expr inh	Luciferase inh	HEK293 viab	IP6K1 inh cnf
COc1cccc(-c2ccc(NC(=O)C3=C(C(=O)O)CCC3)c(F)c2)c1	x	x	-27*	105%	x	-10%	u
CC(=O)N1CCCC(c2nn(-c3ccccn3)c(=O)[nH]2)C1 (centres undefined)	0%[138 µM]	-1%[172 µM]	-25*	-16%[87.6 µM]	x	4%[87.6 µM]	5%
COc1ccc(C2Cn3cnc(C(=O)N4CCC(C(=O)Nc5ccc(Cl)cc5)CC4)c3CO2)cc1 (centres undefined)	-22%	u	1	2%	u	2%	x
O=C(Nc1nc2cccc(-c3ccc(CN4CCS(=O)(=O)CC4)cc3)n2n1)C1CC1	x	x	-9	52%	x	u	39%
COc1cccc(NC(=O)CC2C(=O)OCCN2Cc2ccccc2)c1 (centres undefined)	x	x	-48*	6%	x	9%	-2%
O=C1NCCCCCN(C(=O)c2ccoc2)[C@H]2CCCC[C@@H]12	-16%	-2%	-11	7%	i	-11%	x
Cn1cc(CNc2ccc(-c3nc(-c4cccc(C(F)(F)F)c4)no3)cn2)cn1	u	25µM*	-33*	60%	i	-14%	u
O=C1NC(=NC2CCCCC2)C2(CCN(Cc3ccc(F)cc3)CC2)N1c1cc(F)cc(F)c1	-27%	u	8	-12%	x	-7%	x
CCOc1ccc(CCNC(=O)c2cn(C)c3ccc(S(=O)(=O)N4CCOCC4)cc3c2=O)cc1OCC	x	x	-5	u	x	17%	x
Cc1ccc2c(c1)N(C(=O)N1CCC(C(=O)NCc3cccc(Br)c3)CC1)CCO2	x	x	-102*	-36%	x	-8%	-12%
CCN1CCN(C(c2ccc(F)cc2)c2sc3nc(-c4ccco4)nn3c2O)CC1 (centres undefined)	x	x	-29*	46%	x	u	u
Cc1cnc(Nc2ccc(CN3CCOCC3)cc2)nc1Nc1cccc(S(=O)(=O)NC(C)(C)C)c1	x	x	-16	76%	x	u	-2%
O=C(Nc1cccnc1)c1ccnc(-c2nnc3ccc(Nc4ccccc4)nn23)c1	u	u	-56*	39%[87.6 µM]	i	-15%[87.6 µM]	u
N#Cc1ccc(CN2CCc3nc(C(=O)NCc4cccc(F)c4)oc3CC2)cc1	u	u	3	-12%[87.6 µM]	i	-1%[87.6 µM]	x
CCNc1nc2c(s1)C(c1cccc(F)c1)CC(=O)N2 (centres undefined)	-12%	-16%	-71*	-1%	i	0%	16µM*
Cc1cc(F)cc(CN2CCc3nc(C(=O)NCc4ccncc4)oc3CC2)c1	u	u	15	-3%[87.6 µM]	i	-11%[87.6 µM]	x
Cc1cc(Cn2cc3c4c(cccc42)[C@H](CC(C)C)N[C@H](C(=O)O)C3)no1	-14%[138 µM]	-11%[172 µM]	4	-30%[87.6 µM]	i	6%[87.6 µM]	x
COc1ccc(NS(=O)(=O)c2ccc3nc(-c4ccccc4)[nH]c3c2)cc1	x	x	-31*	-30%	x	-19%	-17%
Cc1noc(C)c1-c1cc2cc(C(C)C)oc2c(-c2c(C)noc2C)n1	u	u	2	33%[87.6 µM]	i	15%[87.6 µM]	x
O=C(c1ccc2c(c1)OCO2)N1CCC2(CC1)C(=O)Nc1ccccc12	-3%	-25%	-33*	-9%	x	-5%	u
CC(C)(C)Cn1c(N)nc2ccc(-c3[nH]c(C(C)(C)C)nc3-c3ccc(F)cc3)nc21	x	x	-25*	27µM*	x	u	6%
Cc1ccc(NC(=O)c2cc(S(=O)(=O)N3CCCc4ccccc43)ccc2F)cc1F	x	x	-29*	-19%	x	-1%	-9%
COc1cccc(C(O)c2nc(C(=O)NC3CCN(C)CC3)c(C)o2)c1 (centres undefined)	u	-29%[172 µM]	-4	12%[87.6 µM]	i	-3%[87.6 µM]	x
